For 40 compounds, Potency results are on record in PubChem BioAssay (NCATS).

The structures appear in SMILES notation. Results filed as inconclusive are left out. Entries that show only a call come without a potency. Active and inactive are the calls of the source. Calls come from the whole dose curve; as a rule, active = well fitted cell-killing curve with a large enough effect; inconclusive = small, poorly fitted or top-dose-only effect, or effect the other way; inactive = flat fitted curve, though single readings scatter.

The assay in a line: qHTS for Inhibitors of ATXN expression: Validation of Cytotoxic Assay (AID 588349). The settings on record: cytotoxicity counter-screen for ATXN expression inhibitors, cell viability; series mostly up to 57.1 µM. The text has this: Spinocerebellar ataxia type 2 (SCA2) is a multisystem neurodegenerative disease caused by a dominantly-acting mutation leading to expansion of a polyQ domain in the ataxin-2 protein (ATXN2). SCA2 patients develop progressive ataxia and later lose function in other neuronal systems. Prominent parkinsonian signs develop in some patients. Similar to many neurodegenerative disorders, no symptomatic or disease-modifying treatments are known.
The primary objective of project is to identify compounds inhibiting ATXN2 expression and to test them for efficacy in SCA2 mouse models. To this end, in a collaboration between Dr. Daniel Scoles and scientists at NCGC, a cell-based assay adapted to high-throughput screening has been developed to screen the NIH Molecular Libraries Small Molecule Repository (MLSMR). Confirmed qHTS active compounds will be tested for toxicity against the human neuron-like SH-SY5Y cell line. This line is the parental cell type used to generate the transgenic line used in the primary assay, and so should provide an isogenic control to test the inherent toxicity of qHTS actives.
NIH Chemical Genomics Center [NCGC]
NIH Molecular Libraries Probe Centers Network [MLPCN]
Assay Submitter (PI): Stefan Pulst and Daniel Scoles, University of Utah
HEK293 cultured cells will be dosed with titrated compounds and incubated for 72 hr at 37 degrees C. Toxicity will be assessed using the CellTiter Glo kit (Promega), which uses intracellular ATP concentration as a viability marker.
For `COc1cc(CC(=O)O)ccc1O`, the Potency entry is “inactive”.

For the compound `O=c1[nH]ccc2c(O)cccc12`, the Potency entry is “inactive”.

In the case of `CC1=C(/C=C/C(C)=C/C=C/C(C)=C\C(=O)O)C(C)(C)CCC1`, the Potency result was “inactive”.

In the case of `COC(=O)C(C)(N)Cc1ccc(O)cc1` (stereo not given), the Potency entry is “inactive”.

`N[C@H](C(=O)O)[C@H]1C[C@@H]1C(=O)O`: the Potency result is “inactive”.

Consider `O=C(O)/C=C/c1cnc[nH]1`, for which the Potency result is “inactive”.

On to `NC1CONC1=O` (stereo not given), for which the Potency result is “inactive”.

For the compound `CCCn1c(=O)c2c(ncn2C)n(CCC)c1=O`, the Potency result is “inactive”.

For `O=[N+]([O-])c1cccc2c(Br)[nH]nc12`, the Potency result is “inactive”.

Regarding `[N-]=[N+]=Nc1ccc(C(=O)CSC[C@H](NC(=O)CC[C@H](N)C(=O)O)C(=O)NCC(=O)O)cc1`, the Potency entry was “inactive”.

With `O=S(=O)(c1cccc2c(Cl)cccc12)N1CCCNCC1`, the Potency result is “inactive”.

For `CCCn1c(=O)c2[nH]c(-c3ccc(S(=O)(=O)O)cc3)nc2n(CCC)c1=O`, the Potency entry is “inactive”.

For `COc1ccc(C(=O)NCc2cccnc2)cc1C(=O)NCc1cccnc1`, the Potency entry is “inactive”.

Take `O=C(O)/C(=C/c1c(C(=O)O)[nH]c2cc(Cl)cc(Cl)c12)c1ccccc1`: the Potency result was “inactive”.

For the compound `CN(C)CCC(c1ccc(Br)cc1)c1ccccn1` (stereo not given), the Potency entry was “inactive”.

`OC[C@H]1O[C@H](n2cnc3c(N[C@H]4CCC[C@@H]4O)ncnc32)[C@H](O)[C@@H]1O`: the Potency result was “inactive”.

As for `CC(N)(Cc1ccc(O)cc1)C(=O)O` (stereo not given), the Potency result is “inactive”.

Consider `NC1(C(=O)O)CCc2cc(C(=O)O)ccc21` (stereo not given), for which the Potency entry is “inactive”.

Take `C=CC[C@H](N)C(=O)O`: the Potency result is “inactive”.

In the case of `CC(=O)[C@H]1CCC2C3CC=C4C[C@@H](OS(=O)(=O)O)CC[C@]4(C)C3CC[C@@]21C` (stereo not given in full), the Potency result is “inactive”.

For `Nc1ccc(N2C(=O)c3ccccc3C2=O)c(Cl)c1`, the Potency result is “inactive”.

For `CNc1cc(NS(=O)(=O)c2ccc(N)cc2)nc(NC)n1`, the Potency entry was “inactive”.

Turning to `CC(C)C[C@H](NC(=O)[C@H](O)[C@H](N)Cc1ccccc1)C(=O)O`, the Potency result is “inactive”.

For the compound `Cn1c(=O)c2[nH]c(-c3ccc(S(=O)(=O)O)cc3)nc2n(C)c1=O`, the Potency result was “inactive”.

With `N=S(=O)(O)Cc1noc2ccccc12`, the Potency result is “inactive”.

For the compound `Nc1ccc(-c2nc3ccc(-c4nc5ccc(N)cc5[nH]4)cc3[nH]2)cc1`, the Potency entry is “inactive”.

Take `CCCCCCCCCCCCCCC[C@H](O)[C@H](N)CO`: the Potency entry is “inactive”.

Take `O=C(O)C1=CCNCC1`: the Potency entry is “inactive”.

In the case of `CN(C)C(=O)/N=N/C(=O)N(C)C`, the Potency entry was “inactive”.

Regarding `C#CC(N)CCC(=O)O` (stereo not given), the Potency entry was “inactive”.

Take `O=c1[nH]c(=S)[nH]c(-c2ccccc2)c1Cc1c(O)ccc2ccccc12`: the Potency result was “inactive”.

`C[C@@H](NCCc1ccc(O)cc1)[C@@H](O)c1ccc(O)cc1`: the Potency result was “inactive”.

On to `O=C(OCCN1CCOCC1)C1(c2ccccc2)CCCCC1`, for which the Potency result is “inactive”.

With `C[C@H]1CC2C3CCC4=CC(=O)C=C[C@]4(C)[C@@]3(Cl)[C@@H](O)C[C@]2(C)[C@@]1(O)C(=O)CO` (stereo not given in full), the Potency result is “inactive”.

As for `N=C(N)SCCN`, the Potency result was “inactive”.

Consider `O=C(O)C1CCNCC1`, for which the Potency result is “inactive”.

Take `CCCCCCCCCCCCCCSCC(=O)O`: the Potency entry is “inactive”.

As to `CC(=O)C(C)=O`, the Potency result is “inactive”.

`COc1ccccc1N1CCN(CCN(C(=O)c2ccc(F)cc2)c2ccccn2)CC1`: the Potency entry is “inactive”.

On to `Cn1c(=O)[nH]c2ncn(C)c2c1=O`, for which the Potency result is “inactive”.
